# Source: PubChem BioAssay (NCATS)
# Records with an inconclusive call do not appear. A call without a number means that no potency is given here. Calls of active or inactive are those of the source. Unless noted, the call rests on the fitted dose curve; in most records, active means well fitted inhibition curve with a large enough effect; inconclusive means small, poorly fitted or top-dose-only effect; inactive means flat fitted curve, though single readings scatter.
# Target: Guanidinoacetate N-methyltransferase (Homo sapiens) (UniProt Q14353)
# Experiment: Confirmatory Screen for Target Class Profiling of Small Molecule Inhibitors of Methyltransferases (AID 1745852; calls by dose curve; further: potency means the concentration at half of the fitted maximal effect)
# Details: MTase-Glo luminescence, SAH detection, recombinant enzyme; activity change, negative = inhibition: at 57.3 µM (top of the series) unless noted; series mostly up to 57.3 µM
SMILES,Potency,"activity change, negative = inhibition"
O=[N+]([O-])c1ccc(-[n+]2nc(-c3ccccc3)nn2-c2ccc(I)cc2)cc1,21.5 µM (active),–
COc1ccc(C(=O)N(CCC(C)C)Cc2nc(C)c(C)n2Cc2ccccc2C)c(OC)c1,–,-6.57%
CC(C)(C)c1ccc(-c2nc3ccccc3[nH]2)cc1,10.5 µM (active),–
COc1cc(O)c(C(=O)CCc2ccc(O)cc2)c(O[C@@H]2O[C@H](CO)[C@@H](O)[C@H](O)[C@H]2O)c1,–,-2.33% [at 29.8 µM]
CN1CCN(C(=O)c2ccc(Nc3nccc(-c4cccs4)n3)cc2Cl)CC1,–,0%
O=C(NCc1ccc(Oc2ccccc2)cc1)c1nc(-c2cc(Br)c(O)c(Br)c2)no1,42.9 µM (active),–

# Target: Nicotinamide N-methyltransferase (Homo sapiens) (UniProt P40261)
# Sequence (P40261 whole entry, looked up): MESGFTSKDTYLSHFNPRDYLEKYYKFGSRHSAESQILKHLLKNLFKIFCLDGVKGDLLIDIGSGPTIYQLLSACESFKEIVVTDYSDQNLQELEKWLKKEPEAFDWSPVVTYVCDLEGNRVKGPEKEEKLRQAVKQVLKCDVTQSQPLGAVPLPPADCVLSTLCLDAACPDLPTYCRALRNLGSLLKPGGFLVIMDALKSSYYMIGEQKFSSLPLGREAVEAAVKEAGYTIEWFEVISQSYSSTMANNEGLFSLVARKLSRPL
# Experiment: as above
# Details: MTase-Glo luminescence, SAH detection, recombinant enzyme; measured here: NNMT max response; stronger effect = lower value
row,SMILES,activity [%]
1,O=[N+]([O-])c1ccc(-[n+]2nc(-c3ccccc3)nn2-c2ccc(I)cc2)cc1,-39.3
2,COc1ccc(C(=O)N(CCC(C)C)Cc2nc(C)c(C)n2Cc2ccccc2C)c(OC)c1,-68.8
3,CC(C)(C)c1ccc(-c2nc3ccccc3[nH]2)cc1,-65.6
4,COc1cc(O)c(C(=O)CCc2ccc(O)cc2)c(O[C@@H]2O[C@H](CO)[C@@H](O)[C@H](O)[C@H]2O)c1,0.372
5,CN1CCN(C(=O)c2ccc(Nc3nccc(-c4cccs4)n3)cc2Cl)CC1,-31.1
6,O=C(NCc1ccc(Oc2ccccc2)cc1)c1nc(-c2cc(Br)c(O)c(Br)c2)no1,-75.3

# Target: Phenylethanolamine N-methyltransferase (Homo sapiens) (UniProt P11086)
# Sequence (P11086 whole entry, looked up): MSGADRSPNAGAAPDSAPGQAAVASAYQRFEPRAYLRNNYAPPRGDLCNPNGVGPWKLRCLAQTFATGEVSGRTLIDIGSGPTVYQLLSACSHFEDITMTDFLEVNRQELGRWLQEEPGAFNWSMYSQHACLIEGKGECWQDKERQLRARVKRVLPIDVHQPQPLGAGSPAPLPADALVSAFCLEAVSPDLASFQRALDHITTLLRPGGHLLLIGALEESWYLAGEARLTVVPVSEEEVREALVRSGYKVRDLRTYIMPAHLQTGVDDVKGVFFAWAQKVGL
# Experiment: as above
# Details: MTase-Glo luminescence, SAH detection, recombinant enzyme; measured here: PNMT max response; stronger effect = lower value
row,SMILES,activity [%]
1,O=[N+]([O-])c1ccc(-[n+]2nc(-c3ccccc3)nn2-c2ccc(I)cc2)cc1,-49.2
2,COc1ccc(C(=O)N(CCC(C)C)Cc2nc(C)c(C)n2Cc2ccccc2C)c(OC)c1,-7.99
3,CC(C)(C)c1ccc(-c2nc3ccccc3[nH]2)cc1,-70.3
4,COc1cc(O)c(C(=O)CCc2ccc(O)cc2)c(O[C@@H]2O[C@H](CO)[C@@H](O)[C@H](O)[C@H]2O)c1,0.533
5,CN1CCN(C(=O)c2ccc(Nc3nccc(-c4cccs4)n3)cc2Cl)CC1,-3.47
6,O=C(NCc1ccc(Oc2ccccc2)cc1)c1nc(-c2cc(Br)c(O)c(Br)c2)no1,-0.151

# Target: Glutathione peroxidase 1 (Homo sapiens) (UniProt P07203)
# Sequence (P07203 whole entry, looked up): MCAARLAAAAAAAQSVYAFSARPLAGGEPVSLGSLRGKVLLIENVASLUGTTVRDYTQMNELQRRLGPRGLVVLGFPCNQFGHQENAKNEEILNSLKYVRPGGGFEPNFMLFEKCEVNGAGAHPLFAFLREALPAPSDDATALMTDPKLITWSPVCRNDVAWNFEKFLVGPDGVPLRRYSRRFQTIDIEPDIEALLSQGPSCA
# Experiment: Primary qHTS Assay for Inhibitors of Recombinant Selenoprotein Glutathione Peroxidase 1 (GPX1) (AID 1845191); further: nearly all actives have a fitted effect of over 65% in size
# Details: recombinant GPX1, GR-coupled NADPH fluorescence, 15 min; series mostly up to 48.8 µM
# Method in brief: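 NADPH consumption tracked by fluorescence at 340/450 nm between t=0 and t=15 min, room temperature. Final mix: 10 nM GPX1, 100 nM glutathione reductase, 1 mM GSH, 0.5 mM NADPH, 0.5 mM cumene hydroperoxide, 0.01% BSA; 30 min compound–enzyme preincubation.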
row,SMILES,Potency
1,COc1ccccc1NC(=O)Nc1ccc2ccccc2c1,inactive
2,C=C(C)C(=O)OC1[C@@H]2C(=C)C(=O)O[C@@H]2C[C@@H](C)[C@@H]2C=CC(=O)[C@@]12C (stereo partly drawn),inactive
3,Cn1c(NC[C@@H](N)Cc2ccccc2)nc(-c2ccncc2)c(-c2ccc3ccccc3c2)c1=O,inactive
4,Nc1ncnc2c1ncn2[C@@H]1O[C@H](CO)C[C@H]1O,inactive
5,CCOC(=O)c1cnn(-c2ccc(NC(=O)C(Cl)=C(Cl)Cl)cc2)c1C(F)(F)F,inactive
6,COc1ccc(C(=O)N(CCC(C)C)Cc2nc(C)c(C)n2Cc2ccccc2C)c(OC)c1,inactive
7,Cc1ccc(C(=O)N2CCN(c3ccc([N+](=O)[O-])cc3)CC2)cc1Cl,inactive
8,CN(C)C(=O)c1cc2cnc(Nc3ccc(N4CCNCC4)cn3)nc2n1C1CCCC1,inactive
9,C=C1/C(=C/C=C2\CCC[C@]3(C)[C@@H]([C@H](C)/C=C/C(=O)C4CC4)CC[C@@H]23)C[C@@H](O)C[C@@H]1O,inactive
10,CC1OC2OC3C(OCC(O)C3O)OC(=O)C34CCC(C)(C)CC3C3=CCC5C6(C)CC(O)C(OC7OC(CO)C(O)C(O)C7OC7OCC(OC(=O)CC(C)(O)CC(=O)OC1C(OC1OCC(O)C(O)C1O)C2O)C(O)C7O)C(C)(CO)C6CCC5(C)C3(C)CC4O (stereo not drawn),inactive
11,CC(C)(C)c1ccc(-c2nc3ccccc3[nH]2)cc1,inactive
12,COc1cc(O)c(C(=O)CCc2ccc(O)cc2)c(O[C@@H]2O[C@H](CO)[C@@H](O)[C@H](O)[C@H]2O)c1,inactive
13,CN1CCN(C(=O)c2ccc(Nc3nccc(-c4cccs4)n3)cc2Cl)CC1,inactive
14,COc1ccccc1-c1cc(Nc2cccc(CS(N)(=O)=O)c2)ncn1,inactive
15,COc1cc2ncnc(Oc3cccc(NC(=O)Nc4cc(C(C)(C)C(F)(F)F)on4)c3)c2cc1OC,inactive
16,O=C(NNc1ccccc1)c1ccncc1,inactive
17,CN(CCCNC(=O)c1ccc2nc3c(c(Cl)c2c1)CCCC3)Cc1ccccc1,inactive
18,C=CC(=O)Nc1cc(Nc2nccc(-c3cn(C)c4ccccc34)n2)c(OC)cc1N(C)CCN(C)C,inactive
19,CCN(CC)c1ccc(C(=C2C=CC(=[N+](CC)CC)C=C2)c2cc(S(=O)(=O)O)ccc2S(=O)(=O)[O-])cc1,inactive
20,O=C(NC(NC(=S)Nc1ccc(F)c([N+](=O)[O-])c1)C(Cl)(Cl)Cl)C(c1ccccc1)c1ccccc1 (stereo not drawn),inactive
